Results from PubChem BioAssay.
A number with no mark means an inactive call.

Assay: plasmodial surface anion channel blockers, osmotic lysis – cell-based, P. falciparum Indochina, OD700, 18 h, primary screen (AID 1157)
Conditions: P. falciparum Indochina infected erythrocytes, osmotic lysis OD700, 18 h; higher = more signal, called active from +8 up or from −8 down

| SMILES | z-score |
| --- | --- |
| Cc1cc2c(nc1C)CCCCN2CC(C)ON=C[C@@H](C)[C@H](OCc1ccccc1)C(C)C (stereo partly specified) | 0.171 |
| CO[C@@H]1C=CCC(=O)N2CCC[C@H]2C(=O)OC[C@@H](C)C(=O)OC[C@H]1C | 0.181 |
| CO[C@@H]1C=CCC(=O)N[C@@H](C)C(=O)OC[C@@H](OC)[C@H](C)CCCC(=O)OC[C@H]1C | -2.43 |
| COc1ccc(COC(=O)NN=C2C[C@@H](O)[C@@H](O)[C@@H]3[C@@H]4C(=O)N(c5ccc(F)cc5F)C(=O)[C@@H]4CC[C@H]23)cc1 | 1.24 |
| CC(C)[C@@H](OCc1ccccc1)[C@H](C)C=NOC[C@@H](O)COCc1ccco1 | -0.0498 |
| O=C1[C@H]2[C@H]3[C@H](O)[C@H](O)CC(=NOCc4ccccc4)[C@@H]3CC[C@H]2C(=O)N1C[C@@H]1CCCO1 | 0.305 |
| CC(C)=CCCC(C)=CCON=C1C[C@@H](O)[C@@H](O)[C@@H]2[C@@H]3C(=O)N(C(C)(C)C)C(=O)[C@@H]3CC[C@H]12 | -0.138 |
| CCOC(=O)[C@H](Cc1ccccc1)NC(=O)CCC1CC(OC(=O)NCCc2ccc(F)cc2)CC2(CCCC(COC(=O)NCCc3ccccc3OC)O2)O1 (stereo partly specified) | 0.174 |
| COc1ccc(COC(=O)NN=C2C[C@@H](O)[C@@H](O)[C@@H]3[C@@H]4C(=O)N(C5CCCCC5)C(=O)[C@@H]4CC[C@H]23)cc1 | 0.549 |
| CC(C)=CCCC(C)=CCON=C1C[C@@H](O)[C@@H](O)[C@@H]2[C@@H]3C(=O)N(C4CCCCC4)C(=O)[C@@H]3CC[C@@H]12 | 0.525 |
| COC(=O)[C@@H]1CC[C@H](C)[C@@H](c2ccc(C)cc2)N1C(=O)c1ccc(C=NO[C@@H]2O[C@H](COC(C)=O)[C@@H](OC(C)=O)[C@H](OC(C)=O)[C@H]2OC(C)=O)cc1 | -1.79 |
| COc1cccc([C@H]2Oc3ccc(OC)cc3C(=NOC[C@@H](O)[C@H]3O[C@@H]4OC(C)(C)O[C@@H]4[C@H]3O)[C@@H]2O)c1 | 0.537 |
| O=C1[C@H]2[C@H]3[C@H](O)[C@H](O)CC(=NO[C@@H]4O[C@H](CO)[C@@H](O)[C@H](O)[C@H]4O)[C@H]3CC[C@H]2C(=O)N1c1cccc(Oc2ccccc2)c1 | 0.207 |
| CCN1C(=O)[C@H]2[C@H]3[C@H](O)[C@H](O)CC(=NOCC(C)C)[C@@H]3CC[C@H]2C1=O | 0.379 |
| CC(C)C[C@H](NC(=O)CCC1CC(OC(=O)NCc2cccc3ccccc23)CC2(CCCC(COC(=O)NCc3ccccc3)O2)O1)C(=O)NCC(c1ccccc1)c1ccccc1 (stereo partly specified) | 0.688 |
| COC(=O)CC=C[C@@H](C)[C@@H](C=NOC[C@H]1O[C@H](c2ccccc2)C=C[C@@H]1Oc1ccc(OC)cc1)NS(=O)(=O)c1ccc(C)cc1 | 0.857 |
| C#CCCCON=C1C[C@@H](O)[C@@H](O)[C@@H]2[C@@H]3C(=O)N(c4ccc(F)cc4F)C(=O)[C@@H]3CC[C@H]12 | -1.41 |
| CO[C@H]1COC(=O)[C@@H](Cc2ccccc2)NC(=O)[C@@H](C)COC(=O)CCC[C@@H]1C | -2.21 |

| SMILES | z-score |
| --- | --- |
| COc1cccc([C@H]2Oc3ccc(OC)cc3C(=NO[C@@H](C)c3cn([C@H](CO)Cc4ccccc4)nn3)[C@@H]2O)c1 | 0.611 |
| CCOC(=O)NN=C1C[C@@H](O)[C@@H](O)[C@@H]2[C@@H]3C(=O)N(Cc4ccc5c(c4)OCO5)C(=O)[C@@H]3CC[C@H]12 | 0.476 |
| O=C(NN=C1C[C@@H](O)[C@@H](O)[C@@H]2[C@@H]3C(=O)N(C[C@@H]4CCCO4)C(=O)[C@@H]3CC[C@H]12)OCc1ccccc1 | 0.404 |
| CC(C)CON=C1C[C@@H](O)[C@@H](O)[C@@H]2[C@@H]3C(=O)N(c4ccc(F)cc4F)C(=O)[C@@H]3CC[C@H]12 | -1.09 |
| C[C@@H](c1ccccc1)N1C(=O)[C@H]2[C@H]3[C@H](O)[C@H](O)CC(=NO[C@@H]4O[C@H](CO)[C@@H](O)[C@H](O)[C@H]4O)[C@@H]3CC[C@H]2C1=O | -0.137 |
| CCOC(=O)[C@H](CC(C)C)NC(=O)CCC1CC(OC(=O)NCc2ccc3c(c2)OCO3)CC2(CCCC(COC(=O)NCC3CCCCC3)O2)O1 (stereo partly specified) | -0.0704 |
| O=C1[C@H]2[C@H]3[C@H](O)[C@H](O)CC(=NOC[C@@H](O)COCc4ccco4)[C@H]3CC[C@H]2C(=O)N1C[C@@H]1CCCO1 | 0.33 |
| CCOC(=O)NN=C1C[C@@H](O)[C@@H](O)[C@@H]2[C@@H]3C(=O)N([C@@H](C)c4ccccc4)C(=O)[C@@H]3CC[C@@H]12 | -0.0871 |
| CC(CCN1CCCc2nc(C)c(C)cc21)=NOC(C)CN1CCCCc2nc(C)c(C)cc21 (stereo unspecified) | 0.415 |
| CO[C@H]1COC(=O)[C@H](C)NC(=O)CC=C[C@@H](C)[C@H](OC)COC(=O)[C@@H](OCc2ccccc2)C=C[C@@H]1C | 0.378 |
| COC(=O)[C@H](C)NC(=O)CCC1CC(OC(=O)NCCc2ccc(F)cc2)CC2(CCCC(COC(=O)NCc3cccc(C(F)(F)F)c3)O2)O1 (stereo partly specified) | 0.125 |
| CCOC(=O)CCN1C(=O)[C@H]2[C@H]3[C@H](O)[C@H](O)CC(=NOCC(C)C)[C@H]3CC[C@H]2C1=O | 0.304 |
| CCOC(=O)NN=C1C[C@@H](O)[C@@H](O)[C@@H]2[C@@H]3C(=O)N([C@@H](C)c4ccccc4)C(=O)[C@@H]3CC[C@H]12 | 0.378 |
| COc1ccc(O[C@H]2C=C[C@@H](c3ccccc3)O[C@@H]2CON=C(C)CCN2CCc3nc(-c4ccccc4)c(-c4ccccc4)cc3C2)cc1 | 0.71 |
| C#CCCCON=C1C[C@@H](O)[C@@H](O)[C@@H]2[C@@H]3C(=O)N(c4ccc(F)cc4F)C(=O)[C@@H]3CC[C@@H]12 | 0.0591 |
| Cc1ccc(S(=O)(=O)N[C@H]2COC(=O)CC=C[C@@H](C)COC(=O)CC=C[C@@H]2C)cc1 | -0.014 |
| CC(C)CON=C1C[C@@H](O)[C@@H](O)[C@@H]2[C@@H]3C(=O)N(C[C@@H]4CCCO4)C(=O)[C@@H]3CC[C@@H]12 | -0.21 |
| Cc1ccc(S(=O)(=O)OC[C@H]2CN3[C@H](c4ccc(Br)cc4)[C@@H](C)CC[C@H]3C(=O)O2)cc1 | 0.761 |
